Source: PubChem BioAssay AID1159580 (chemical genetic matrix, 2015)
Values joined by “and” are separate entries in the source; they are usually repeats but may differ in a detail not shown here. Equal entries are not always repeated. In all, about 5,500 compounds went through this assay and about 2,000 (36%) were called active. Another 18% or so got no clear call; they are omitted. No stated cut-off is given here; in the data, active means normalized growth mostly below about 0.91 (no sharp cut-off); inconclusive means no clear call, values can overlap the other calls; inactive means mostly above about 0.92. This is one part of the list.

Test: chemical genetic growth profiling, strain panel (AID 1159580);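 further: tested at 20 µM; growth read once vehicle control cultures reached saturation at 30 °C; 1 = growth at the plate median or of vehicle wells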
Conditions: growth OD

Measured: normalized growth

Cc1nc2ccccn2c(=O)c1CCN1CCC(C(=O)c2ccc(F)cc2)CC1
inactive: S. cerevisiae deletion strains, locus YJR075W, strain HOC1, stronger effect = lower value 0.974 and 1.01 | S. cerevisiae deletion strains, locus YKL009W, strain mrt4, stronger effect = lower value 1.01 | S. cerevisiae deletion strains, locus YKL068W, stronger effect = lower value 1 | S. cerevisiae deletion strains, locus YKL085W, strain MDH1 (second series), stronger effect = lower value 1.03 | S. cerevisiae deletion strains, locus YKL085W, strain MDH1, stronger effect = lower value 1.03 | S. cerevisiae deletion strains, locus YKL160W, strain elf1, stronger effect = lower value 0.991 | S. cerevisiae deletion strains, locus YKL190W, strain CNB1, stronger effect = lower value 1.02 | S. cerevisiae deletion strains, locus YKR001C, strain vps1, stronger effect = lower value 0.995 | S. cerevisiae deletion strains, locus YKR026C, strain gcn3, stronger effect = lower value 0.98 | S. cerevisiae deletion strains, locus YKR091W, strain srl3, stronger effect = lower value 0.994 | S. cerevisiae deletion strains, locus YLL001W, strain dnm1, stronger effect = lower value 0.997 | S. cerevisiae deletion strains, locus YLL026W, stronger effect = lower value 0.989 | S. cerevisiae deletion strains, locus YLL041C, strain sdh2, stronger effect = lower value 0.991 | S. cerevisiae deletion strains, locus YLR027C, strain aat2, stronger effect = lower value 1 | S. cerevisiae deletion strains, locus YLR039C, strain RIC1, stronger effect = lower value 1.03 | S. cerevisiae deletion strains, locus YLR058C, strain SHM2, stronger effect = lower value 1.02 | S. cerevisiae deletion strains, locus YLR102C, strain apc9, stronger effect = lower value 0.993 | S. cerevisiae deletion strains, locus YLR113W, strain HOG1, stronger effect = lower value 1.01 | S. cerevisiae deletion strains, locus YLR221C, strain rsa3, stronger effect = lower value 1 | S. cerevisiae deletion strains, locus YLR258W, strain gsy2, stronger effect = lower value 0.986 | S. cerevisiae deletion strains, locus YLR262C, strain YPT6 (second series), stronger effect = lower value 0.954 | S. cerevisiae deletion strains, locus YLR262C, strain YPT6, stronger effect = lower value 1.05 | S. cerevisiae deletion strains, locus YLR268W, strain sec22, stronger effect = lower value 0.995 | S. cerevisiae deletion strains, locus YLR320W, strain mms22, stronger effect = lower value 1 | S. cerevisiae deletion strains, locus YLR330W, strain CHS5, stronger effect = lower value 1.02 | S. cerevisiae deletion strains, locus YLR342W, strain FKS1 (second series), stronger effect = lower value 0.988 | S. cerevisiae deletion strains, locus YLR342W, strain FKS1, stronger effect = lower value 0.988 | S. cerevisiae deletion strains, locus YLR357W, strain rsc2, stronger effect = lower value 0.924 | S. cerevisiae deletion strains, locus YLR370C, strain arc18, stronger effect = lower value 0.991 | S. cerevisiae deletion strains, locus YLR371W, strain rom2, stronger effect = lower value 0.989 | S. cerevisiae deletion strains, locus YLR384C, strain iki3, stronger effect = lower value 0.985 | S. cerevisiae deletion strains, locus YLR418C, strain cdc73, stronger effect = lower value 1.01 | S. cerevisiae deletion strains, locus YML016C, strain PPZ1, stronger effect = lower value 1.02 | S. cerevisiae deletion strains, locus YML032C, strain rad52, stronger effect = lower value 0.985 | S. cerevisiae deletion strains, locus YML120C, strain ndi1, stronger effect = lower value 1 | S. cerevisiae deletion strains, locus YML124C, strain tub3, stronger effect = lower value 0.995 | S. cerevisiae deletion strains, locus YMR058W, strain fet3, stronger effect = lower value 1 | S. cerevisiae deletion strains, locus YMR078C, strain ctf18, stronger effect = lower value 0.994 | S. cerevisiae deletion strains, locus YMR125W, strain sto1, stronger effect = lower value 0.962 | S. cerevisiae deletion strains, locus YMR129W, stronger effect = lower value 0.998 | S. cerevisiae deletion strains, locus YMR205C, strain PFK2, stronger effect = lower value 0.985 | S. cerevisiae deletion strains, locus YMR223W, strain ubp8, stronger effect = lower value 0.966 | S. cerevisiae deletion strains, locus YMR231W, strain pep5, stronger effect = lower value 0.977 | S. cerevisiae deletion strains, locus YMR307W, strain GAS1, stronger effect = lower value 1.01 and 1 | S. cerevisiae deletion strains, locus YNL067W, strain RPL9B, stronger effect = lower value 1.04 | S. cerevisiae deletion strains, locus YNL071W, strain lat1, stronger effect = lower value 0.993 | S. cerevisiae deletion strains, locus YNL128W, strain TEP1, stronger effect = lower value 1.02 and 1.01 | S. cerevisiae deletion strains, locus YNL153C, strain GIM3, stronger effect = lower value 1.06 | S. cerevisiae deletion strains, locus YNL175C, strain NOP13, stronger effect = lower value 1.01 | S. cerevisiae deletion strains, locus YNL183C, strain NPR1, stronger effect = lower value 0.979 | S. cerevisiae deletion strains, locus YNL197C, strain WHI3, stronger effect = lower value 1.03 | S. cerevisiae deletion strains, locus YNL209W, strain ssb2, stronger effect = lower value 0.994 | S. cerevisiae deletion strains, locus YNL224C, strain SQS1, stronger effect = lower value 1.01 | S. cerevisiae deletion strains, locus YNL233W, strain BNI4, stronger effect = lower value 1.03 | S. cerevisiae deletion strains, locus YNL248C, strain rpa49, stronger effect = lower value 0.979 | S. cerevisiae deletion strains, locus YNL250W, strain rad50, stronger effect = lower value 0.999 | S. cerevisiae deletion strains, locus YNL271C, strain bni1, stronger effect = lower value 0.977 | S. cerevisiae deletion strains, locus YNL298W, strain CLA4, stronger effect = lower value 0.987 | S. cerevisiae deletion strains, locus YNL307C, strain MCK1, stronger effect = lower value 0.987 | S. cerevisiae deletion strains, locus YNL322C, strain KRE1 (second series), stronger effect = lower value 0.966 | S. cerevisiae deletion strains, locus YNL322C, strain KRE1, stronger effect = lower value 1.02 and 1.01 | S. cerevisiae deletion strains, locus YNR049C, strain mso1, stronger effect = lower value 0.995 | S. cerevisiae deletion strains, locus YNR052C, strain pop2, stronger effect = lower value 0.974 | S. cerevisiae deletion strains, locus YOL006C, strain TOP1, stronger effect = lower value 1.09 | S. cerevisiae deletion strains, locus YOL012C, strain htz1 1.02 | S. cerevisiae deletion strains, locus YOL147C, strain pex11, stronger effect = lower value 0.997 | S. cerevisiae deletion strains, locus YOR001W, strain rrp6, stronger effect = lower value 1.01 | S. cerevisiae deletion strains, locus YOR061W, strain CKA2, stronger effect = lower value 1.02 | S. cerevisiae deletion strains, locus YOR069W, strain VPS5, stronger effect = lower value 1.02 | S. cerevisiae deletion strains, locus YOR070C, strain gyp1, stronger effect = lower value 0.988 | S. cerevisiae deletion strains, locus YOR080W, strain dia2, stronger effect = lower value 0.981 | S. cerevisiae deletion strains, locus YOR083W, strain WHI5 (second series), stronger effect = lower value 1.02 | S. cerevisiae deletion strains, locus YOR083W, strain WHI5, stronger effect = lower value 0.946 | S. cerevisiae deletion strains, locus YOR106W, strain vam3, stronger effect = lower value 0.994 | S. cerevisiae deletion strains, locus YOR136W, strain idh2, stronger effect = lower value 0.996 | S. cerevisiae deletion strains, locus YOR144C, strain elg1, stronger effect = lower value 0.997 | S. cerevisiae deletion strains, locus YOR184W, strain ser1, stronger effect = lower value 0.988 | S. cerevisiae deletion strains, locus YOR231W, strain MKK1, stronger effect = lower value 1.04 | S. cerevisiae deletion strains, locus YOR265W, strain rbl2, stronger effect = lower value 0.989 | S. cerevisiae deletion strains, locus YOR270C, strain vph1, stronger effect = lower value 1.01 | S. cerevisiae deletion strains, locus YOR290C, strain snf2, stronger effect = lower value 0.989 | S. cerevisiae deletion strains, locus YOR316C, strain cot1, stronger effect = lower value 0.999 | S. cerevisiae deletion strains, locus YPL051W, strain arl3, stronger effect = lower value 0.987 | S. cerevisiae deletion strains, locus YPL055C, strain LGE1, stronger effect = lower value 1.09 | S. cerevisiae deletion strains, locus YPL078C, strain atp4, stronger effect = lower value 0.989 | S. cerevisiae deletion strains, locus YPL106C, strain sse1, stronger effect = lower value 0.963 | S. cerevisiae deletion strains, locus YPL240C, strain hsp82, stronger effect = lower value 0.983 | S. cerevisiae deletion strains, locus YPL241C, strain CIN2, stronger effect = lower value 1.02 | S. cerevisiae deletion strains, locus YPL256C, strain CLN2, stronger effect = lower value 1.05 | S. cerevisiae deletion strains, locus YPR119W, strain clb2, stronger effect = lower value 1 | S. cerevisiae deletion strains, locus YPR141C, strain kar3, stronger effect = lower value 1 | S. cerevisiae deletion strains, locus YPR163C, strain tif3, stronger effect = lower value 0.992 | S. cerevisiae deletion strains, locus YPR167C, strain met16, stronger effect = lower value 0.991 | S. cerevisiae deletion strains, strain wtn01, stronger effect = lower value 1.02 | S. cerevisiae strains, strain wild type, stronger effect = lower value 1.01
